Compound activity as filed in PubChem BioAssay.
Sampled rows, rich in hits. Any-hit rate of the full collection: about 3.5%.
TEAD-YAP inh = TEAD-YAP interaction inhibition; HEK-TIYL cells, TEAD-Gal4/YAP UAS-luciferase luminescence; inhibition, % at 9.12 µM; 640,000 tested, 1.4% active; in the data active = inhibition above about 32%;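 note: 0% = median of test compound wells and 100% = reference inhibitor wells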
GPR151 activ = activators of human GPR151. Q8TDV0. PathHunter beta-arrestin GPR151 cells, luminescence. activation, % at 11.2 µM. 650,000 tested, 1% active; in the data active = activation above about 4.9%;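 note: 0% = median of compound wells and 100% = cells with positive control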
FBW7 act = activators of human E3 ligase FBW7. 650,000 tested, 0.13% active. normalized activity (activation), % at 26.1 µM. AID 1259310. AlphaScreen FBW7–phospho-cyclin E peptide binding, activator screen; in the data active = normalized activity above about 1.9%;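 note: purified mutant Fbw7 with reduced substrate affinity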
MITF primary = inhibitors of human MITF. O75030. AlphaScreen MITF homodimerization, bead proximity signal. inhibition, % at 2.6 µM. 650,000 tested, 0.91% active. AID 1259374; in the data active = inhibition above about 50%;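 note: 0% = vehicle wells with protein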
GPR151 conf act = confirmation of human GPR151 activators; shares compounds with GPR151 activ; GPR151 PathHunter beta-arrestin cells, luminescence, 90 min; % of EA-reagent control over plate median; activation, % at 11.2 µM; 6,700 tested, under 10 active; AID 1508609;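 active = mean percent activation across replicates above the confirmation screen cutoff of 4.91%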
GPR119 ag = activates human GPR119 in a GPR151 counter-screen; shares compounds with GPR151 activ; GPR119 PathHunter beta-arrestin cells, luminescence, 90 min; 0 = compound-well median, 100 = enzyme-acceptor control; 6,700 tested, 0.3% active; activation, % at 11.2 µM;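 active = mean percent activation in the counterscreen above 29.09%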;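 note: counterscreen on off-target GPR119 to flag nonselective hits from the GPR151 activator screen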
Target sequence (Q8TDV5 whole entry, looked up): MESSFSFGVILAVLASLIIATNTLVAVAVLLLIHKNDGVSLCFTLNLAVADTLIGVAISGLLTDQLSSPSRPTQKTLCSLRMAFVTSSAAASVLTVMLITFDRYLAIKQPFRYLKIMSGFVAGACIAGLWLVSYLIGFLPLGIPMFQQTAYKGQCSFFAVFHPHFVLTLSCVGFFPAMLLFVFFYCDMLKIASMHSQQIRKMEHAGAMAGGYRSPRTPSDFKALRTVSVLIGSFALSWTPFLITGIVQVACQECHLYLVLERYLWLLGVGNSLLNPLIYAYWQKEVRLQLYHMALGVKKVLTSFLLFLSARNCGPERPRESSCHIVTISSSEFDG
* marks the source's active call; other numbers are inactive results; . = no result given.

SMILES	TEAD-YAP inh	GPR151 activ	FBW7 act	MITF primary	GPR151 conf act	GPR119 ag
CC(=O)Nc1ccc(S(=O)(=O)Nc2ccc(C(F)(F)F)cc2[N+](=O)[O-])cc1	9.2	7.8*	-0.1	5.7	1.1	15.4
COc1ccccc1N1CCN(Cc2nnnn2Cc2ccccc2)CC1	7.6	-0.1	0.1	14.1	.	.
Cn1c(NC(=O)c2ccc(Cl)c(Cl)c2)nc2ccccc21	-19.9	0.2	0.2	22.4	.	.
CC(C)(C)c1ccc2c(c1)N(CC(=O)NC1CCCCCC1)C(=O)CO2	-9.0	5.5*	-0.1	7.4	1.3	1.6
CN(C)c1cccc(Nc2nc(NCc3ccccc3)c3ncn(-c4ccsc4)c3n2)c1	-0.7	-0.1	1.2	11.6	.	.
C#CC(C)OC1(c2ccccc2)OC(=O)c2ccccc21 (stereo unspecified)	0.5	2.0	0.0	-4.1	.	.
Cc1cccc(NC(=O)C(=O)NC2CCCCC2)c1	-27.1	5.5*	0.1	0.2	-2.6	-20.9
Cc1c(C(=O)Nc2cc(Sc3ccc(F)cc3)cc([N+](=O)[O-])c2)sc2ncn(Cc3ccccc3F)c(=O)c12	5.4	5.1*	0.3	18.8	2.0	12.1
O=C(Nc1cc(Oc2ccc(F)cc2F)cc([N+](=O)[O-])c1)c1oc(=O)c2ccccc2c1-c1ccccc1	-8.0	5.5*	0.3	0.9	-0.4	7.6
O=C(O)c1ccc(NC2=C/C(=N/S(=O)(=O)c3ccccc3)c3ccccc3C2=O)cc1	0.2	-3.0	-0.1	9.1	.	.
CC12CCC(C(=O)Nc3ccccc3C(F)(F)F)(C(=O)C1=O)C2(C)C (stereo unspecified)	0.3	6.1*	0.3	-19.0	0.3	4.4
Cc1ccc(NC(=O)Nc2nnc(N3CCCCC3)s2)c(C)c1	0.9	7.4*	-0.2	4.0	0.3	-2.8
CC1=C(C(=O)Nc2nc3ccccc3s2)C(c2ccc(Br)cc2)C2=C(CC(C)(C)CC2=O)N1 (stereo unspecified)	1.9	0.2	0.1	-13.4	.	.
CCOC(=O)c1c(NC(=O)C2C3C=CC(C3)C2C(=O)O)sc2c1CCC2 (stereo unspecified)	18.8	-0.7	0.0	1.3	.	.
CC1CCCCN1S(=O)(=O)c1ccc(NC(=O)CSc2nc3ccccc3o2)cc1 (stereo unspecified)	-1.0	-0.5	0.2	8.4	.	.
O=C(O)C1CCC(CN(Cc2cccc(Br)c2)C(=S)Nc2ccccc2F)CC1 (stereo unspecified)	10.7	0.0	0.1	7.1	.	.
CC(C)COCC1CC2(CC(C)(c3csc(Nc4ccccc4Cl)n3)OC2=O)C(=O)O1 (stereo unspecified)	4.0	0.6	0.2	13.8	.	.
CCCCNC(=O)CCCCCn1c(=O)[nH]c2cc(OC)c(OC)cc2c1=O	1.6	-0.4	0.0	-8.6	.	.
COc1cccc(/C=N/NC(=O)CNc2cccc(Cl)c2)c1O	16.6	7.2*	-0.1	12.2	-0.7	-12.6
CS(=O)(=O)N(CC(=O)NC1CCCC1)c1ccc(F)c(Cl)c1	7.1	0.1	0.1	-1.1	.	.
CCOc1cc(C2CC(=O)NC3=C2C(=O)CC(c2ccc(OC)c(OC)c2)C3)ccc1O (stereo unspecified)	-1.2	6.3*	0.2	17.5	0.0	1.2
CCCc1ccc(C(=O)/C=C/N(C)C)cc1	-5.3	5.7*	-0.1	-7.1	-0.7	-0.7
NC(=O)c1ccc(-c2cccc(C(=O)NCCc3ccc(O)cc3)n2)cc1	17.7	5.4*	0.0	46.7	0.9	5.8
CC(C)n1c(CN2CCc3c(nc(N4CCOCC4)[nH]c3=O)C2)nc2ccccc21	1.3	-0.1	-0.1	-2.5	.	.
Cc1cc(NC(=O)CC(C)C)n(-c2nc3c(c(=O)[nH]2)CCC3)n1	15.3	-1.9	0.2	33.6	.	.
SMILES	TEAD-YAP inh	GPR151 activ	FBW7 act	MITF primary	GPR151 conf act	GPR119 ag
CC(C)(C)c1ccc(NC(=O)COC(=O)c2ccc([N+](=O)[O-])s2)cc1	-9.8	6.1*	-0.2	-5.0	-0.8	-6.2
COc1ccc(CN2C(=O)CC(C(=O)Nc3ccc(C)cc3C)SC2=Nc2ccccc2)cc1 (stereo unspecified)	-0.5	1.3	-0.1	4.0	.	.
N#CC1(C#N)[C@@H]2c3ccccc3C=CN2[C@@H](C(=O)C23CC4CC(CC(C4)C2)C3)[C@@H]1c1ccccc1Br	3.9	0.9	0.1	4.4	.	.
Cc1ccc(N2C(=O)SC(Nc3ccc(F)cc3)C2=O)cc1 (stereo unspecified)	-14.4	5.4*	0.1	7.1	-0.2	-9.2
Nc1ccc(Oc2ccc(Br)cc2)cc1	1.9	11.2*	0.2	10.6	1.1	-5.0
Cc1cc(C)nc(SCC(=O)Nc2ncc3c(n2)CC(C)(C)CC3=O)n1	8.5	5.6*	0.0	5.5	1.2	12.9
